Several values for one entry are separate records, joined by “and”; a condition that tells them apart may be missing. Equal values may be shown once. Records with an inconclusive call do not appear. The source holds several records for some structures; these can differ, active in one and inactive in another. Activity calls are given as the source filed them. The calls were made as follows, unless noted: active = hit-call score of the fitted dose curve at least 0.9, where 1 is the maximum; inconclusive = response in the unintended direction; inactive = score below 0.9.
Legend:
[1] = tested on: Sodium/Iodide Symporter (NIS), SLC5A5 (gene 6528); test: CPHEA_Stoker_NIS_Inhibition_RAIU: CPHEA's Radioactive Iodide Uptake (RAIU) Assay for Sodium/Iodide Symporter (NIS) Inhibition, Stoker and Laws Labs (AID 2283841)
Outline: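 HEK293T cells stably expressing human NIS (hNIS-HEK293T-EPA) were exposed to test chemicals at 0.001–100uM (0.5% final DMSO) with 125I at a final 329pM in HBSS/10mM HEPES pH 7.4. After 2 hours at room temperature and ice-cold washes, intracellular 125I was counted as CPM and normalized to DMSO wells.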

[2] = CPHEA_Stoker_NIS_Cytotoxicity: Cytotoxicity Assessment for CPHEA's Radioactive Iodide Uptake (RAIU) Assay for Sodium/Iodide Symporter (NIS) Inhibition, Stoker and Laws Labs (AID 2283897);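 as to AC50: active means loss of ATP signal versus DMSO meaning cytotoxicity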
Outline: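 hNIS-HEK293T-EPA human kidney cells were exposed for 2 hours at room temperature to test chemicals (0.001–100uM, 0.5% final DMSO) in HEPES-buffered HBSS, pH 7.4. Viability was read as ATP content by luciferase bioluminescence, loss of signal versus DMSO.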

[3] = biological target: Estrogen receptor (Homo sapiens) (UniProt P03372); test: ATG_hERa_XSP2: Attagene TRANS-FACTORIAL Multi-Species (XSP2) HepG2 Assay for human Estrogen Receptor (ERa) (AID 2283827)
Sequence of Estrogen receptor (Homo sapiens) (P03372 whole entry, looked up, the tested form may be a part): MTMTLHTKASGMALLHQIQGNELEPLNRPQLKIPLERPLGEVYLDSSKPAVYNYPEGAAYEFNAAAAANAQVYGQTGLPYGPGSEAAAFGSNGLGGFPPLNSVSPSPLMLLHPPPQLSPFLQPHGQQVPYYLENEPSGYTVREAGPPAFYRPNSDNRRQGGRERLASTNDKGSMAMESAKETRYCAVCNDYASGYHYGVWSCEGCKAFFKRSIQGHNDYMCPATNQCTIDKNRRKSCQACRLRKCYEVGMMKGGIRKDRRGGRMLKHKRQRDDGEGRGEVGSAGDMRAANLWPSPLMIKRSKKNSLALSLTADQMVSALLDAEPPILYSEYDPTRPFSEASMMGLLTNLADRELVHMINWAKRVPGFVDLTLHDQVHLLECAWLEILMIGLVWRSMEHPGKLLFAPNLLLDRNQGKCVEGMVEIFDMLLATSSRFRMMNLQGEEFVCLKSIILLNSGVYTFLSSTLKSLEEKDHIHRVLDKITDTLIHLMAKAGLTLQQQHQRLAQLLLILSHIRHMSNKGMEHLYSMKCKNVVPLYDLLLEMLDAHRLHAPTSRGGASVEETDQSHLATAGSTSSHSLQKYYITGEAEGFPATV
Outline: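 Trans-activation of exogenous human ERa-Gal4 chimera read in HepG2 as reporter transcript after 24 h exposure; medium included 3 nM 6-alpha-fluorotestosterone and 1.5 nM norgestrel. Quantified by RT-PCR with capillary electrophoresis, positive-direction fitting against DMSO.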

[4] = tested on: frog Estrogen Receptor (ER2), gene 100174814; test: ATG_frER2_XSP2: Attagene TRANS-FACTORIAL Multi-Species (XSP2) HepG2 Assay for frog Estrogen Receptor (ER2) (AID 2283828)
Outline: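 Read-out: reporter transcript levels by RT-PCR with 6-FAM primer extension, HpaI digestion and capillary electrophoresis, scored as induction over DMSO control. Transfected HepG2 carrying Xenopus ER2–GAL4 chimera; compounds incubated 24 h.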

[5] = biological target: mouse Peroxisome Proliferator-activated Receptor gamma (PPARg), Pparg (gene 19016) (UniProt P37238); test: ATG_mPPARg_XSP2: Attagene TRANS-FACTORIAL Multi-Species (XSP2) HepG2 Assay for mouse Peroxisome Proliferator-activated Receptor gamma (PPARg) (AID 2283830);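 also: hits are gains in reporter mRNA above DMSO so AC50 marks activation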
Sequence of mouse Peroxisome Proliferator-activated Receptor gamma (PPARg), Pparg (gene 19016) (P37238 whole entry, looked up, the tested form may be a part): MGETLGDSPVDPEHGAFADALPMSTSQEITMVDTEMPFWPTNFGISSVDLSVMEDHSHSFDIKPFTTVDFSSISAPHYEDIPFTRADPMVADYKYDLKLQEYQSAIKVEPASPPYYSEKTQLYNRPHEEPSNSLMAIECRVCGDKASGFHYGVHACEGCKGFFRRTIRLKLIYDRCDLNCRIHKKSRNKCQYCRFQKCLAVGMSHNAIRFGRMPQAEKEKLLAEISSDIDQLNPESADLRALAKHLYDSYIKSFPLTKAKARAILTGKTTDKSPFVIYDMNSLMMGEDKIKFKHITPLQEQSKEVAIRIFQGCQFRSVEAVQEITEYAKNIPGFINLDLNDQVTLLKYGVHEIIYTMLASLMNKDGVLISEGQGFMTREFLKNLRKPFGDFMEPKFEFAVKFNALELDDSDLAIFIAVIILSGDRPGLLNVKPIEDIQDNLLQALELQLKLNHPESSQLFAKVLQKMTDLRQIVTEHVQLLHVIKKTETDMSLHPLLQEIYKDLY
Outline: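 Multiplexed TRANS reporter readout: after 24 h chemical exposure of transfected HepG2 cells (with 3 nM 6-alpha-fluorotestosterone, 1.5 nM norgestrel present), RNA reverse-transcribed, amplified, 6-FAM-labelled and resolved by capillary electrophoresis; mouse PPARg-Gal4 induction scored against DMSO.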

[6] = biological target: Nuclear receptor subfamily 1 group I member 2 (Mus musculus) (UniProt O54915); test: ATG_mPXR_XSP2: Attagene TRANS-FACTORIAL Multi-Species (XSP1) HepG2 Assay for mouse Pregnane X Receptor (PXR) (AID 2283831)
Sequence of Nuclear receptor subfamily 1 group I member 2 (Mus musculus) (O54915 whole entry, looked up): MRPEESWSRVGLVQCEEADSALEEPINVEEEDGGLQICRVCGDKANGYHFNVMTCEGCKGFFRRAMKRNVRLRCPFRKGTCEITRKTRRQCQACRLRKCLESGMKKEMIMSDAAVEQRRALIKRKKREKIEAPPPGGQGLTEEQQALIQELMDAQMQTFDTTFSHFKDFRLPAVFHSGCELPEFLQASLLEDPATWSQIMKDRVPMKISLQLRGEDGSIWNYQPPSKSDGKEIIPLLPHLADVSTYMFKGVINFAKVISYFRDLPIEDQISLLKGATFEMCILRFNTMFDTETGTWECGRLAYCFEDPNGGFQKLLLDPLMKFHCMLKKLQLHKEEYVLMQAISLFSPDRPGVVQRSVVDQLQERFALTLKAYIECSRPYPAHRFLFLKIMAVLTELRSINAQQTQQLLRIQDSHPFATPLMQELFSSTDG
Outline: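 Fluorescence signals from capillary electrophoresis of RT-PCR-amplified reporter mRNA give the readout, gain-of-signal versus DMSO. Transfected HepG2 cells, 24 h dosing, medium contained 3 nM 6-alpha-fluorotestosterone and 1.5 nM norgestrel.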

[7] = biological target: zebrafish Thyroid Hormone Receptor alpha (TRa), thraa (gene 30670) (UniProt Q98867); test: ATG_zfTRa_XSP2: Attagene TRANS-FACTORIAL Multi-Species (XSP1) HepG2 Assay for zebrafish Thyroid Hormone Receptor alpha (TRa) (AID 2283832);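 also: actives raise zebrafish TRa-Gal4 reporter transcript above DMSO baseline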
Sequence of zebrafish Thyroid Hormone Receptor alpha (TRa), thraa (gene 30670) (Q98867 whole entry, looked up, the tested form may be a part): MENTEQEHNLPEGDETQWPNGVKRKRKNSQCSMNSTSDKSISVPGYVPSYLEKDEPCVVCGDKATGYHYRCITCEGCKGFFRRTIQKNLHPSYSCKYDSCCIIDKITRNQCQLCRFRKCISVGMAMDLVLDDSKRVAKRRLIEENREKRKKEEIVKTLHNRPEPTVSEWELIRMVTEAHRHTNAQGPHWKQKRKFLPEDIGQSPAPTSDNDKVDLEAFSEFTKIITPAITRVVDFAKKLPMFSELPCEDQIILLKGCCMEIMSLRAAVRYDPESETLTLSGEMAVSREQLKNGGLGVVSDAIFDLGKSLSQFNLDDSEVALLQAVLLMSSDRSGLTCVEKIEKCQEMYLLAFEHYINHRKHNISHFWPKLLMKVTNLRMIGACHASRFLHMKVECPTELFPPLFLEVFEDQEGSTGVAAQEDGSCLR
Outline: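 HepG2, transient MRTU transfection, exogenous NR-Gal4 chimeras; 24 h dosing; mRNA readout via RT-PCR/CE fluorescence; positive direction vs DMSO.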

[8] = tested on: zebrafish Peroxisome Proliferator-activated Receptor gamma (PPARg), gene 557037; test: ATG_zfPPARg_XSP2: Attagene TRANS-FACTORIAL Multi-Species (XSP2) HepG2 Assay for zebrafish Peroxisome Proliferator-activated Receptor gamma (PPARg) (AID 2283833);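 also: reporter mRNA from a zebrafish PPARg GAL4 chimera measured by RT-PCR and capillary electrophoresis; actives increase reporter signal over DMSO so AC50 reflects activation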
Outline: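 HepG2, transient MRTU transfection, 24 h compound; zfPPARg-GAL4 reporter mRNA by RT-PCR + capillary electrophoresis; gain-of-signal vs DMSO.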

[9] = tested on: turtle Thyroid Hormone Receptor, alpha (TRa), gene 101949057; test: ATG_trTRa_XSP2: Attagene TRANS-FACTORIAL Multi-Species (XSP1) HepG2 Assay for turtle Thyroid Hormone Receptor, alpha (TRa) (AID 2283834);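 also: hits raise reporter mRNA over the DMSO baseline so AC50 marks activators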
Outline: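 Multiplexed TRANS reporter assay; HepG2 carrying NR-Gal4 constructs treated 24 h. mRNA of the GAL4-UAS reporter quantified via labelled RT-PCR fragments on a genetic analyzer, vs DMSO negative control.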

[10] = ATG_M_61_XSP2: Attagene TRANS-FACTORIAL Multi-Species (XSP2) HepG2 Assay for M61 Transcription Factor (Internal Marker) (AID 2283835; active = hit-call score of the fitted dose curve at least 0.9, where 1 is the maximum; inactive = score below 0.9;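 also: active means a rise in signal above the DMSO baseline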)
Outline: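 Internal background marker, read as RT-PCR/capillary-electrophoresis reporter mRNA 24 h post-dose in transiently transfected HepG2 cells. Androgen receptor stimulated with 3 nM 6-alpha-fluorotestosterone plus 1.5 nM norgestrel; gain of signal versus DMSO analysed.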

[11] = biological target: zebrafish Thyroid Hormone Receptor beta (TRb), thrb (gene 30607) (UniProt Q9PVE4); test: ATG_zfTRb_XSP2: Attagene TRANS-FACTORIAL Multi-Species (XSP1) HepG2 Assay for zebrafish Thyroid Hormone Receptor beta (TRb) (AID 2283836)
Sequence of zebrafish Thyroid Hormone Receptor beta (TRb), thrb (gene 30607) (Q9PVE4 whole entry, looked up): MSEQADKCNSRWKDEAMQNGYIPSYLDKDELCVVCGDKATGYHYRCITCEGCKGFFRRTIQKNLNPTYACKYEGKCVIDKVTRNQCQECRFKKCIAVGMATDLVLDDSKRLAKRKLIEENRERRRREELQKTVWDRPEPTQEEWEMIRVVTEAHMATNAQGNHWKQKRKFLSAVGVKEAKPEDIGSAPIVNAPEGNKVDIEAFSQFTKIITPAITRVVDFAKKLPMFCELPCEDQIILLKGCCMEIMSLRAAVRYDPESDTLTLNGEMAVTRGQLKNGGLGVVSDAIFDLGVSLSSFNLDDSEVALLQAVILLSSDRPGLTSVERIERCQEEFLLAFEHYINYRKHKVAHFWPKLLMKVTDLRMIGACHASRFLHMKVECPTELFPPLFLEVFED
Outline: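 Transfect HepG2 with multiple reporter transcription units, dose chemical, incubate 24 h. Isolate RNA, reverse-transcribe, amplify and fluorescently label reporter sequences, digest with HpaI, then resolve by capillary electrophoresis. Positive direction fitted against DMSO.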

[12] = ATG_XTT_Cytotoxicity_XSP2: Cytotoxicity Assessment in the Attagene TRANS-FACTORIAL Multi-Species (XSP2) HepG2 Assay (AID 2283837)
Outline: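 XTT-based cell number read-out in human HepG2 liver cells carrying transfected reporter units, measured 24 h after chemical dosing. Activity is signal loss versus DMSO baseline.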

[13] = biological target: human Thyroid hormone Receptor alpha (TRa), THRA (gene 7067) (UniProt P10827); test: ATG_hTRa_XSP2: Attagene TRANS-FACTORIAL Multi-Species (XSP2) HepG2 Assay for human Thyroid hormone Receptor alpha (TRa) (AID 2283838)
Sequence of human Thyroid hormone Receptor alpha (TRa), THRA (gene 7067) (P10827 whole entry, looked up, the tested form may be a part): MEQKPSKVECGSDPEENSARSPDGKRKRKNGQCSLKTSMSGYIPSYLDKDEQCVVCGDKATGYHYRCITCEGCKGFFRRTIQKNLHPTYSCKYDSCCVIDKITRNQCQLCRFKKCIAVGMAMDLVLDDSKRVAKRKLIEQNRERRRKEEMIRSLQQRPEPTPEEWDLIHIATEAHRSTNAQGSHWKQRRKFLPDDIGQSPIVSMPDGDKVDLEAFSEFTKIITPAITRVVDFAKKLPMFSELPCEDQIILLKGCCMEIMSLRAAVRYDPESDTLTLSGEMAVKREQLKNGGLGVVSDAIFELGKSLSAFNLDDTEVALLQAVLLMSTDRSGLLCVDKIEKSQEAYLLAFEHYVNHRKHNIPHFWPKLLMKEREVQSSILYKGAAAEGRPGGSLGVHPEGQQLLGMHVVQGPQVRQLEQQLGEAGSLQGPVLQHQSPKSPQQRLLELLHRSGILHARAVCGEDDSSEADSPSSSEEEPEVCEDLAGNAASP
Outline: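 Reporter transcripts were read by RT-PCR with fluorescent primer extension, HpaI digestion and capillary electrophoresis. These came from HepG2 cells carrying multiplexed TRa-Gal4 TRANS constructs, harvested 24 hours after dosing. The medium also held 6-alpha-fluorotestosterone (3 nM) and norgestrel (1.5 nM), and increases were fitted against DMSO.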

[14] = biological target: human Thyroid hormone Receptor beta (TRb), THRB (gene 7068) (UniProt P10828); test: ATG_hTRb_XSP2: Attagene TRANS-FACTORIAL Multi-Species (XSP2) HepG2 Assay for human Thyroid hormone Receptor beta (TRb) (AID 2283840);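 also: actives raise reporter mRNA so potency reflects agonist-like gain of signal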
Sequence of human Thyroid hormone Receptor beta (TRb), THRB (gene 7068) (P10828 whole entry, looked up): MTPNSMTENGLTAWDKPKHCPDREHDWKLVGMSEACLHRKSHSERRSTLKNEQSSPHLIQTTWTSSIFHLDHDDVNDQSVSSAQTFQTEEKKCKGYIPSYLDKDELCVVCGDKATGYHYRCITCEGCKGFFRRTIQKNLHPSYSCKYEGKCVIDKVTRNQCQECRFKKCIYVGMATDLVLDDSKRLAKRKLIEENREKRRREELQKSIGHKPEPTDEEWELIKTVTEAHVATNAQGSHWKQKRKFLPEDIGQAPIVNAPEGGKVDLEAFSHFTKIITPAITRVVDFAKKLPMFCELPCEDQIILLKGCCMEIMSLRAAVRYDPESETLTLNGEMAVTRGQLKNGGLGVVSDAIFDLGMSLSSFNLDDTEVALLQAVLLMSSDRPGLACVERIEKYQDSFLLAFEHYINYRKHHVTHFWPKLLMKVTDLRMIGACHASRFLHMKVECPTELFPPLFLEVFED
Outline: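 Gain-of-signal reporter transcription, referenced to DMSO, was measured in transiently transfected HepG2 after 24 h exposure; labeled RT-PCR products were resolved by capillary electrophoresis. Assay medium included 3 nM 6-alpha-fluorotestosterone and 1.5 nM norgestrel.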

[15] = CEETOX_H295R_OHPREG_noMTC: CeeTox H295R High-throughput Steroidogenesis Assay for OH-Pregnenolone (OHPREG), maximum tolerated concentration (MTC) filtered results only (AID 2283912; active = hit-call score of the fitted dose curve at least 0.9, where 1 is the maximum; inactive = score below 0.9); details: actives raise or lower the signal
Outline: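 Medium 17alpha-hydroxypregnenolone quantified by reverse-phase HPLC-MS/MS after 48 h chemical exposure of forskolin-prestimulated (10 uM, 48 h) H295R, 0.1% DMSO final. Fitting bidirectional relative to DMSO; no maximum-tolerated-concentration filtering applied.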

[16] = CEETOX_H295R_OHPROG_noMTC: CeeTox H295R High-throughput Steroidogenesis Assay for OH-Progesterone (OHPROG), maximum tolerated concentration (MTC) filtered results only (AID 2283914; active = hit-call score of the fitted dose curve at least 0.9, where 1 is the maximum; inactive = score below 0.9); details: actives raise or lower the signal
Outline: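 After 48 h forskolin (10 uM) prestimulation, H295R adrenal cells received test chemical in 0.1% DMSO for 48 h. Medium 17alpha-hydroxyprogesterone was MTBE-extracted and measured by HPLC-MS/MS; gain or loss relative to DMSO, no MTT-based MTC filtering.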

[17] = CEETOX_H295R_ANDR_noMTC: CeeTox H295R High-throughput Steroidogenesis Assay for Androstenedione (ANDR), maximum tolerated concentration (MTC) filtered results only (AID 2283915; active = hit-call score of the fitted dose curve at least 0.9, where 1 is the maximum; inactive = score below 0.9); details: actives raise or lower the signal
Outline: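 Androstenedione secreted into medium was measured by LC-MS/MS after MTBE extraction. Human adrenal H295R cells received 10 uM forskolin for 48 h before 48 h chemical exposure (0.1% DMSO). Gain or loss fitted against DMSO, including concentrations above the MTT-derived MTC.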

Measured: AC50

O=C(NCO)NCO
inactive: [1] | [2]

O=S(=O)(c1ccc(Cl)cc1)c1ccc(Cl)cc1
active: [3] 4.86 µM and 27.8 µM | [4] 28 µM | [5] 16.3 µM and 26.8 µM | [6] 4.34 µM and 2.83 µM | [14] 19.8 µM | [1] 9.92 µM
inactive: [4] | [7] | [8] | [9] | [10] | [11] | [12] | [13] | [2]

O=C1C(Cl)=C(Cl)C(=O)c2ccccc21
active: [1] 9.92 µM | [2] 50 µM

CC(C)(C)c1cc(O)ccc1O
inactive: [6] | [8] | [9] | [10] | [11] | [13] | [14]
active: [3] 33.1 µM | [4] 46.8 µM | [5] 70.6 µM | [7] 54.9 µM

O=C1C2(Cl)C3(Cl)C4(Cl)C(Cl)(Cl)C5(Cl)C3(Cl)C1(Cl)C5(Cl)C24Cl (centres undefined)
active: [14] 10 µM
not listed: [3] | [6] | [12] | [15] | [16] | [17]
inactive: all other assays above

Cc1ccc2ccccc2c1C
inactive: [1]

O=C(O)CCC(F)(C(F)(F)F)C(F)(F)F
inactive: [1]

C[C@]12CC[C@H](O)CC1=CC[C@@H]1[C@@H]2CC[C@]2(C)C(=O)CC[C@@H]12
active: [4] 3.43 µM and 2.23 µM | [6] 6.42 µM and 5.9 µM
inactive: [5] | [7] | [8] | [9] | [10] | [11] | [14]

Oc1ccc(-c2ccccc2)cc1
inactive: [5] | [6] | [7] | [8] | [9] | [10] | [11] | [12] | [13] | [14]
active: [4] 1.75 µM and 690 nM | [5] 100 µM

CC(C)c1cccc(C(C)C)c1O
inactive: [1] | [2]

C[C@]12CCC(=O)C[C@@H]1CC[C@@H]1[C@@H]2CC[C@]2(C)[C@@H](O)CC[C@@H]12
inactive: [5] | [7] | [8] | [9] | [10] | [11] | [13]
active: [14] 0.421 µM

CC1(C)CCC(Cc2ccc(Cl)cc2)C1(O)Cn1cncn1 (centres undefined)
active: [4] 26 µM | [5] 70.1 µM | [6] 2.82 µM
not listed: [12] | [15] | [16] | [17]
inactive: all other assays above

CC(=O)c1cc(C(C)(C)C)cc2c1CCC2(C)C
inactive: [1] | [2]

Clc1ccc(C2(Cn3cncn3)CC(Br)CO2)c(Cl)c1 (centres undefined)
inactive: [4] | [5] | [7] | [8] | [9] | [10] | [11] | [12] | [13] | [14] | [1] | [2]
active: [3] 4.43 µM and 6.56 µM | [4] 28.8 µM | [5] 62.7 µM | [6] 3.32 µM and 1.59 µM | [9] 26.9 µM

CC1(C)Cc2cccc(O)c2O1
inactive: [1]

COP(=O)(OC)O/C(=C\Cl)c1cc(Cl)c(Cl)cc1Cl
inactive: [4] | [7] | [9] | [10] | [11] | [14] | [1] | [2]
active: [3] 9.68 µM | [5] 14.8 µM | [8] 47.3 µM

C[C@H]1CCCC(=O)CCC/C=C/c2cc(O)cc(O)c2C(=O)O1
inactive: [4] | [5] | [7] | [8] | [9] | [10] | [12] | [13] | [14] | [1] | [15]
active: [3] 3.41 nM and 1.59 nM | [4] 0.00566 µM | [2] 83.8 µM | [16] 2.3 µM | [17] 77.4 µM
